Compounds with a hit are over-represented: about 9% of the library has one in this group of screens.
HPGD inh: qHTS Assay for Inhibitors of HPGD (15-Hydroxyprostaglandin Dehydrogenase). purified HPGD, NADH fluorescence kinetic, PGE2 substrate. hit rate 4.3% among 150,000. 15-hydroxyprostaglandin dehydrogenase [NAD(+)] (Homo sapiens), P15428. AID 894, 2007. Potency, µM, without a hit: at the top dose activity change, negative = inhibition, usual class: inhibitors; active = well fitted inhibition curve with a large enough effect, not every such curve was filed as active; inconclusive = small, poorly fitted or top-dose-only effect, or another doubt; inactive = no such curve, though single readings can be large or run the other way
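20 nM HPGD preincubated 15 min at room temperature with compound in 50 mM Tris-HCl pH 8, 0.01% Tween 20. Started with 1 mM NAD+ and 30 uM prostaglandin E2; NADH fluorescence (360/450 nm) read 5 times over 30-s intervals, last minus first.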
KinaseGlo FLuc: Counterscreen for Luciferase (Kinase-Glo TM) Inhibition; Kinase-Glo luciferase, ATP luminescence, 8 min; Potency, µM (series often up to 38.3 µM), inactives show at the highest dose activity change, negative = inhibition, actives largely listed as inhibitors; hit rate 0.28% among 200,000; note: nearly all actives have a fitted effect of over 60% in size
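Compound is pinned into ATP-containing buffer (10 uM ATP, imidazole pH 7.2, 7 mM MgCl2). Kinase-Glo luciferase reagent is then added. Light output is recorded following an 8-min room-temperature incubation.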
ALDH1A1 inh: qHTS Assay for Inhibitors of Aldehyde Dehydrogenase 1 (ALDH1A1) | Aldehyde dehydrogenase 1A1 (Homo sapiens), P00352 | Purified ALDH1A1, NADH fluorescence, propionaldehyde substrate | Potency, µM (doses to about 75.3 µM), for inactives: at the top dose activity, negative = inhibition, most hits filed as inhibitors | hit rate 7.3% among 220,000 | AID 1030, 2008; active = well fitted inhibition curve with a large enough effect, not every such curve was filed as active; inconclusive = small, poorly fitted or top-dose-only effect, or another doubt; inactive = no such curve, though single readings can be large or run the other way;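 note: plate controls were no enzyme wells and a reference inhibitor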
Target sequence (P00352 whole entry, looked up): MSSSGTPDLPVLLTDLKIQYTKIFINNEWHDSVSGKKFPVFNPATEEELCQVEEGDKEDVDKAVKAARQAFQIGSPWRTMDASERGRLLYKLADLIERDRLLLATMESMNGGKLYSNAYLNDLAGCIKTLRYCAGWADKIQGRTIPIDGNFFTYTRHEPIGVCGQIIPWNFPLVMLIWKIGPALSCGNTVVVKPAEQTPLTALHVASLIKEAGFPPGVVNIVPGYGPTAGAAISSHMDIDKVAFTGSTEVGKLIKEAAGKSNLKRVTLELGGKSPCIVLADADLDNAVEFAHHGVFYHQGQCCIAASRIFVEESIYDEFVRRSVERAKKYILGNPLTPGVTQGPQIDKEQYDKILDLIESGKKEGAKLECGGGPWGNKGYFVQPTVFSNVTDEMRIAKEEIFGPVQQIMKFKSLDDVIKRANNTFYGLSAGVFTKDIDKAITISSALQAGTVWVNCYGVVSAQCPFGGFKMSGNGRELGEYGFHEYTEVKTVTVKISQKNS
LMNA splice mod: qHTS Assay for Modulators of Lamin A Splicing | HeLa LMNA splicing GFP/RFP minigene ratio, 48 h | hit rate 0.01% among 200,000 | AID 1487, 2009 | Potency, µM (highest dose often 46.1 µM), for inactives: at the highest dose ratio change, negative = inhibition, hits mostly inhibitors; active = well fitted inhibition curve with a large enough effect in the signal ratio, with a control signal flat, not every such curve was filed as active; inconclusive = small, poorly fitted or top-dose-only effect, or effect the other way, or a change in a side signal; the % refers to the signal ratio
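Read-out is the ratio of GFP to DsRed2 object intensity, acquired by 488 nm laser-scanning cytometry on HeLa lamin A-EGFP minigene reporter cells. Compound incubation 48 hrs at 37 °C in Opti-MEM with 2% FBS; DMSO 0.5% final.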
IMPase Li inh: qHTS Assay for Identifying the Cell-Membrane Permeable IMPase Inhibitors: Potentiation with Lithium; CHO-M1 cells, IP1 TR-FRET (IP-One), carbachol + lithium; Potency, µM (doses to about 59.4 µM), inactives show at the top dose activity, negative = IMPase inhibition, hits mostly inhibitors; hit rate 0.35% among 210,000; AID 1457, 2008;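 note: IP1 builds up when IMPase is blocked and the TR-FRET signal falls; plate controls were basal vehicle for no effect and high inhibitor control for full effect; nearly all actives have a fitted effect of over 50% in size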
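Readout is a homogeneous TR-FRET IP1 immunoassay (Ex 320, Em 665 and 620), where raised cytosolic IP1 lowers signal. Cells were CHO-M1 treated 30 min at 37C with test compounds plus a little lithium; AC50 values came from Hill-equation fitting.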
Starred values were filed as active, the others as inactive; ? = inconclusive; . = not tested or not shown; ! = not confirmed by another sample; [ ] = remark or other dose. Unless noted, calls come from the whole dose curve; as a rule, active = well fitted curve in the direction sought with a large enough effect; inconclusive = small, poorly fitted or top-dose-only effect, or another doubt; inactive = no such curve, though single readings can be large; an effect the other way counts as inactive or inconclusive. Unless noted, % is set by controls: 0 for no effect and ±100 for the full control effect; potency is the fitted concentration of half-maximal effect.

SMILES	HPGD inh	KinaseGlo FLuc	ALDH1A1 inh	LMNA splice mod	IMPase Li inh
COc1ccccc1OCCn1cc(/C=C(\C#N)C(=O)NCc2cccs2)c2ccccc21	-24%	3%	?	-11%	6%
O=C(NCc1ccccc1)C(c1ccc(F)cc1)N(Cc1ccc2c(c1)OCO2)C(=O)Cn1nnc(-c2cccs2)n1 (stereo not drawn)	-4%	0%	25µM*	-3%	9%
CC(C)c1cc(C(=O)N/N=C/c2ccco2)n[nH]1	-17%	-10%	10%	2%	4%
CCOc1ccccc1C(=O)NCc1ccc2c(c1)CCN2C(=O)c1ccccc1	.	.	.	-10%[46 µM]	.
CC1=NNC(=O)/C1=C\c1cn(-c2ccccc2)nc1-c1cccs1	16µM*	2%	?	?	20%
O=C(N/N=C/c1cc2c(cc1Br)OCO2)c1ccccn1	.	.	0%	.	.
O=C1CN(C(=O)CSc2nc(-c3ccccc3)cs2)c2ccccc2N1	18µM*	3%	7%	?	2%
O=C(O)c1cc(-c2ccc(/C=N/N3C(=O)C4C5C=CC(CC5)C4C3=O)o2)ccc1Cl (stereo not drawn)	.	6%	11µM*	-4%[46 µM]	-3%
COc1ccc(/C=C/C(=O)OCC(=O)Nc2c(C)cccc2C)cc1	.	0%	9%	6%[46 µM]	-1%
CSc1nc2c(c(=O)[nH]c(=O)n2C)n1C/C=C(\C)Cl	?	-1%	25µM*	-3%	-13%[38.3 µM]
CC(C)N(C(=O)COC(=O)[C@@H]1CC(O)CN1S(=O)(=O)c1ccc(C(C)(C)C)cc1)C(C)C (stereo partly drawn)	.	4%	8.9µM*	-11%[46 µM]	8%
CC1=C(/C=C/C(C)=C/C=C/C(C)=C/CO)C(C)(C)CCC1	0%	-1%	25µM*!	.	8%
N#C/C(=C\Nc1ccccc1O)c1nc2ccccc2o1	-29%	-2%	?	?	18%
COc1ccc2nc(NC(=O)CSC3=NCCS3)sc2c1	-12%	-3%	-7%	?	4%[38.3 µM]
Cc1ccc(C)c(N(CC(=O)NC(C)(C)C)C(=O)CNC(=O)c2cccs2)c1	.	0%	4%	.	5%
CCn1cc(C(=O)OCC(=O)c2cc(C)n(-c3ccc(OC(F)F)cc3)c2C)c(=O)c2ccc(C)nc21	-8%	0%	10µM*	1%	10%
CCc1nc2cc3sc(CC)nc3cc2s1	.	.	-2%	.	-3%
C/C(=C\C(=S)Nc1ccccc1)Nc1ccccc1	16µM*	-2%	5%	5%	4%
Clc1cc(Cl)cc(Nc2ncn[nH]2)c1	-8%	2%	5%	-3%	-6%
Clc1ccc(N=c2ssnc2Cl)nc1	.	-3%	-3%	.	20%
CCCN(Cc1ccccc1)C(=S)Nc1ccc(OCC)cc1	.	5%	-7%	?	23%
CN(C)c1ccc(N2C(=O)CC(Sc3ccccc3C(=O)O)C2=O)cc1 (stereo not drawn)	-10%	2%	1.3µM*	-15%	-1%
O=C(CSc1nc2ccccc2c(=O)n1Cc1ccco1)c1ccc(F)cc1	-30%	-3%	11µM*	?	20%[38.3 µM]
CCCC(=O)Nc1ccc(C(=O)NCC2CCCO2)cc1 (stereo not drawn)	11µM*	-5%	?	0%	2%[38.3 µM]
CC(=O)OC1CC(O)C(C)(C)C2CC(OC(C)=O)[C@]3(C)C(CC[C@@]4(C)C(c5ccoc5)OC(=O)C5OC534)[C@]12C (stereo partly drawn)	8%	-2%	5%	-7%	-1%
S=c1[nH]nc(-c2ccc(Cl)cc2)n1Cc1ccccc1	?	-6%	11µM*	6%	3%
Cc1cc2cc(CNC(=O)c3ccc(S(=O)(=O)N4CCOCC4)cc3)ccc2n1C	-13%	0%	25µM*	-7%	1%[38.3 µM]
O=[N+]([O-])c1ccccc1S(=O)(=O)NCCc1ccncc1	.	2%	18µM*	22%[9.22 µM]	9%
Cc1nc2ccccn2c1C(=O)NNS(=O)(=O)c1ccc(Cl)cc1	.	.	8.9µM*	.	.

High-throughput results (PubChem BioAssay)
